# HCMV inh: blocks human cytomegalovirus replication. HFF cells, HCMV-luciferase reporter, 72 h; hits give low values. activity change, negative = inhibition, % at 57.5 µM. 4.5% of 410,000 active; in the data active = activity change below about -60%; inconclusive = no clear call, values can overlap the other calls; inactive = above about -39%; also: % is scaled to controls: 0 for no effect and ±100 for the full control effect
#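 Compounds were evaluated in HFFs infected with an HCMV luciferase reporter virus (MOI 1 PFU/cell). Luciferase in lysates collected 72 h post infection served as the replication measure.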
# Pf growth 48h: P. falciparum growth inhibition at 48 hours (one generation). P. falciparum luciferase growth in erythrocytes, 48 h. Potency, µM (doses to about 28.7 µM), inactives show at the highest dose activity change, negative = inhibition, usual class: inhibitors. 5.9% of 310,000 active. AID 504832; also: potency is read from the fitted curve at half-maximal effect; % is scaled to controls: 0 for no effect and ±100 for the full control effect
#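 Parasite viability was followed by luminescence of a genomically integrated firefly luciferase. Cultures held 0.1% parasitemia at 2% hematocrit (final), incubated under 5% CO2 at 37 C.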
# Cycloheximide cs: counter-screen for Shiga toxin inhibitors: cycloheximide protein synthesis inhibition | cell reporter, cycloheximide protein synthesis inhibition counterscreen | max response, % | 12% of 300,000 active | AID 2314; in the data active = max response mostly above about 13%, no sharp cut-off; inactive = mostly below about 14%; also: read at 38.3 µM for the half of the compounds with a filed dose; 0% is about no effect
# Shiga toxin inh: inhibitors of Shiga toxin in Vero cells; Vero cells, Shiga toxin protein synthesis inhibition reporter; inhibition, % at 38.7 µM; 9.2% of 290,000 active; AID 2315; in the data active = inhibition mostly above about 28%, no sharp cut-off; inactive = mostly below about 43%; also: 0% is about no effect
# Pf growth 96h: inhibits malaria parasite growth, 96 h; P. falciparum luciferase reporter growth, 96 h; Potency, µM (highest dose often 28.7 µM), for the others: at the highest dose activity change, negative = inhibition, usual class: inhibitors; 6.9% of 320,000 active; AID 504834; also: potency is read from the fitted curve at half-maximal effect; % is scaled to controls: 0 for no effect and ±100 for the full control effect
#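 Cell-based qHTS: luciferase-tagged P. falciparum in erythrocytes (2% hematocrit, 0.05% parasitemia final) incubated with compounds for 96 hours, 37 C, 5% CO2; luciferase detection reagent then added and luminescence measured.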
# * hit, by the source's call; i = inactive; ? = inconclusive; · = no result shown; + = active, no number; ! = not confirmed by another sample; [ ] = dose if it differs, or a comment. An excerpt weighted towards active compounds, which were near 20% of everything screened. Unless noted, calls follow the shape of the dose curve; as a rule, active = well fitted inhibition curve with a large enough effect; inconclusive = small, poorly fitted or top-dose-only effect, or another doubt; inactive = no such curve, though single readings can be large or run the other way.
SMILES,HCMV inh,Pf growth 48h,Cycloheximide cs,Shiga toxin inh,Pf growth 96h
Cc1cc(-c2nnc(SCC(=O)NC3CC3)n2C(C)C)cs1,0,5%,-1,-12,7%
Cc1ccc(C)c(NC(=S)NC(=O)c2cncc(Br)c2)c1,0,·,·,·,·
CCOc1ccc(OCC(=O)Nc2ccc(S(=O)(=O)Nc3cc(C)on3)cc2)cc1,6,·,·,·,·
COc1ccc(N(CC(=O)Nc2cccnc2)S(=O)(=O)c2ccc(C)cc2)cc1Cl,-10,?,-1,4,23%
CC(C)(O)C(=O)NNC(=S)Nc1cccc(C(F)(F)F)c1,-33,13%,10,-4,12µM*
CCN(CC)CCOCCOC(=O)C1(c2ccccc2)CCCC1,-16,3µM*,·,·,3.4µM*
O=C(COC(=O)C1=Cc2ccccc2OC1)NC1CCCC1,-15,9%,17*,5,8%
COc1ccc(CCn2c(SCC(=O)Nc3cc(C)on3)nc3ccccc3c2=O)cc1OC,19,46%,-4,16,0%
Cc1cc(NC(=O)CSc2ccc3nnc(-c4ccccc4)n3n2)no1,34,2.6µM*,1,10,13%
COc1ccc(-c2cc(C(=O)N3CCOCC3)c3cc(C)ccc3n2)cc1,132,23%,9,44,·
CC(=O)c1ccc(NC(=O)NCc2ccc(F)cc2)cc1,-35,19%[5.75 µM],14*,6,23%
O=C(COc1ccc(/C=N/NC(=O)c2cc3ccccc3o2)cc1Br)Nc1ccccc1,-100*,6%,53*,112*,?
CCN(CC)C(=O)Nc1ccc(C(=O)OC)cc1,13,·,16*,13,99%
COc1cccc(NC(=S)N(CCC(C)C)C2CCN(C(C)=O)CC2)c1,-12,·,2,-8,2%
Cc1cc(N2CCN(c3cccc(C)c3C)CC2)n2cnnc2n1,-18,·,·,·,·
COc1ccc(C2=NN(C(=O)c3cccc([N+](=O)[O-])c3)C(c3cccc([N+](=O)[O-])c3)C2)cc1 (centres undefined),-29,?,-1,-4,?
Cc1cnc(C(=O)Nc2ccc(C(C)C)cc2)cn1,12,338%,46*,134*,420%
C#CCCOC(=O)Nc1ccccc1,-30,3%,+,22,?
Clc1cc2c(nn1)Nc1ccccc1S2,48,50%,11*,39,43%
COc1ccc(/C=N/NC(=O)c2sccc2C)c2ccccc12,-62*,·,·,·,·
Clc1ccc(/C=N/N2CCCCC2)cc1,-36,-8%,29*,34*,-8%
CCNC(=O)COC(=O)c1cc(-c2ccccc2)nn1-c1ccccc1,-15,33%,7,-9,-2%
CCN(CC)CCCN=C1N[C@@H](c2ccccc2)C(C(=O)OC)=C(C)N1CC,-23,?,1,-8,1.7µM*!
c1ccc2oc(-c3csc(NCC4CCCO4)n3)cc2c1 (centres undefined),7,419%,30*,74*,i
Cc1ccc(CNC(=O)Cn2nc(N3CCN(c4ccccc4)CC3)ccc2=O)cc1,-35,·,·,·,·
SMILES,HCMV inh,Pf growth 48h,Cycloheximide cs,Shiga toxin inh,Pf growth 96h
Nc1ccc(-n2cc(-c3ccccc3)[nH]c2=S)cc1,15,-11%,33*,61*,?
COc1cccc(COC(=O)Nc2ccccc2)c1OC,-12,·,·,·,·
Fc1ccc(NC(=S)NCCc2ccc(Cl)cc2)cc1,-69*,-26%,48*,93*,-10%
Cn1cccc1C(=O)Nc1ccc(Cl)c(S(=O)(=O)N2CCCCC2)c1,-8,·,·,·,·
COc1ccc(NC(=O)c2cnc3ccccn3c2=O)c(OC)c1,14,·,·,·,·
CN1C(=O)C2(SCC(=O)N2c2ccc(Cl)cc2)c2ccccc21 (centres undefined),9,·,·,·,·
O=[N+]([O-])c1cnn(-c2nc(-c3ccco3)cc(C(F)(F)F)n2)c1,-97*,-8%,-2,-6,12µM*
O=C1NC(=S)SC1=Cc1ccc(F)cc1,66,·,·,·,·
COc1ccc(/C=C/C(=O)Nc2ccccc2C(F)(F)F)cc1,51,74%,24*,59*,147%
CC1CCCN(CCCNC(=O)c2nn(C)c3c2CS(=O)(=O)c2ccccc2-3)C1 (centres undefined),2,30%,-3,16,?
CCN(CC)C(=O)c1ccc(COc2ccccc2Cl)cc1,-13,·,19,48*,-5%
N=c1occ(C(=O)c2cc(F)ccc2O)cc1C(=O)NC1CCCCC1,-26,?,1,-4,?
O=C(NNc1cccc(Cl)n1)c1c(F)cccc1F,-25,?,5,27,0%
c1ccc(-c2nnc(CSc3nncs3)o2)cc1,37,101%,46*,63*,68%
Cc1ccc(NC(=O)CN2CCCCCC2)cc1Br,-20,17%,19*,73,?
Cc1ccc(-c2cc(C(F)F)n3ncc(C(=O)N4CCCCC4c4cccnc4)c3n2)cc1 (centres undefined),0,1.7µM*,-1,-7,4.1µM*
Fc1cccc(Cl)c1/C=N/Nc1ccccn1,153,99%,10,58,87%
CC1CC(C)CN(CC(=O)NC(c2ccccc2)c2ccccc2)C1 (centres undefined),?,12µM*,-2,29,5%
Clc1ccc(Cn2nnc(-c3ccc(N4CCOCC4)cc3)n2)cc1,-7,8%,-5,-14,·
COc1ccc(Oc2c(C(F)(F)F)oc3c(CN4CCCC(C)C4)c(O)ccc3c2=O)cc1 (centres undefined),-61*,·,·,·,·
Cc1ccc(CN(Cc2ccco2)C(=O)c2oc3ccc(C)cc3c2C)cc1,9,·,·,·,·
CCOC(=O)c1ccc(NC(=O)C2CCCO2)cc1 (centres undefined),21,62%,32*,55*,-2%
C#CCOCCOCCOCCNc1nc(N2CCN(C(=O)CCCCCCCCCCNC(=O)[C@H](CCCCN)n3cc(CCCC(=O)O)nn3)CC2)nc(N2CCN(C(=O)CCCCCCCCCCNC(=O)[C@@H]([C@H](C)O)n3cc(C)nn3)CC2)n1,·,5.2µM*,·,·,5.9µM*
CC(=O)c1ccc(NC(=O)CSc2cn(CC(=O)N3CCCCC3)c3ccccc23)cc1,13,·,·,·,·
COC(=O)c1cc2ccsc2n1Cc1cc(=O)n2ccccc2n1,38,?,28*,74*,48%
SMILES,HCMV inh,Pf growth 48h,Cycloheximide cs,Shiga toxin inh,Pf growth 96h
COc1ccccc1CNC(=O)CS(=O)(=O)Cc1ccccc1,-1,9%,-3,-29,2.6µM*
N#C/C(=C\Nc1ccccc1O)c1nc2ccccc2o1,-95*,1.7µM*,26*,71*,10µM*
O=C1CCC(C(=O)N(Cc2cccs2)C2(C(=O)NC3CCCCC3)CCCCC2)N1 (centres undefined),-17,-13%,7,-16,-16%
O=c1[nH]c(CSc2ncn[nH]2)nc2ccccc12,0,16%,1,16,22%
N#C/C(=C\c1c(N2CCN(c3ccccc3)CC2)nc2ccccn2c1=O)S(=O)(=O)c1ccccc1,-18,-5%,-4,-9,?
CN(C(=O)COC(=O)c1nc(-c2ccccc2)n(-c2ccccc2)n1)C1CCS(=O)(=O)C1 (centres undefined),27,10%,-4,-8,39%

# Bioassay records deposited in PubChem BioAssay by National Center for Advancing Translational Sciences (NCATS).
